Reference: PubChem BioAssay (Tox21)
Where “and” joins values, the source holds several entries; their conditions need not be identical. Identical values can stand only once. Calls of active or inactive are those of the source. Unless noted, calls follow the shape of the dose curve; as a rule, active = well fitted curve in the direction sought with a large enough effect in the repeat runs; inconclusive = weak or mixed curves; inactive = no such curve, though single readings can be large; an effect the other way counts as inactive or inconclusive.

Key:
[1] = qHTS assay for small molecule agonists of the p53 signaling pathway (AID 651631; calls by dose curve; also: nearly all actives have a fitted effect of over 15% in size)
Summary of the method: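 Stably transfected HCT-116 cells (beta-lactamase behind p53 response elements) get compounds after a 5 h settling period; 16 h later at 37 °C, FRET substrate is loaded and fluorescence read after 2 h.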

[2] = qHTS assay for small molecules that induce genotoxicity in human embryonic kidney cells expressing luciferase-tagged ATAD5 (AID 651632); also: nearly all actives have a fitted effect of over 15% in size
Summary of the method: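 A rise in luciferase signal from ATAD5-tagged HEK293T cells marks genetic stress. Cells were exposed to compounds for 16 hr at 37C, 5% CO2, then luciferase was quantified after a 30 min room-temperature incubation with Amplite.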

[3] = qHTS assay for small molecule agonists of the p53 signaling pathway - cell viability (AID 651633; calls by dose curve;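 also: p53RE-bla HCT reporter cells with a stable beta-lactamase p53 reporter; series mostly up to about 83 µM; nearly all actives have a fitted effect of over 30% in size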)
Summary of the method: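 p53RE-bla cells, seeded at 4,000 per well and rested 5 h at 37 C/5% CO2, received compounds in DMSO for 16 h at 37 C. CellTiter-Glo was then added, and luminescence was read after 30 min at room temperature to gauge cytotoxicity.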

[4] = qHTS assay for small molecules that induce genotoxicity in human embryonic kidney cells expressing luciferase-tagged ATAD5 - cell viability (AID 651634; calls by dose curve; also: nearly all actives have a fitted effect of over 25% in size)
Summary of the method: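 Cytotoxicity counter-readout: after 15.5 hr compound treatment at 37C, live-cell protease activity in ATAD5-luciferase HEK293T cells measured by CellTiter-Fluor fluorescence, 30 min development at 37C.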

[5] = qHTS assay for small molecule disruptors of the mitochondrial membrane potential - cell viability (AID 720634; calls by dose curve;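 also: human HepG2 liver cancer cells; series mostly up to about 83 µM; nearly all actives have a fitted effect of over 20% in size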)
Summary of the method: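 Cytotoxicity was quantified from ATP content by CellTiter-Glo luminescence in the same wells as the MMP dye read-out. HepG2 (2,000 cells/well) were plated overnight and exposed to compounds for 1 hr at 37 C.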

[6] = qHTS assay for small molecule disruptors of the mitochondrial membrane potential (AID 720635)
Summary of the method: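 HepG2 cells (2,000/well) attached overnight at 37C, then took compound for 1 hr at 37C, 5% CO2. Mito-MPS dye was added for 30 min; fluorescence was read at 490/535 nm (monomers) and 540/590 nm (aggregates).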

[7] = qHTS assay to test for compound auto fluorescence at 590 nm (red) in HepG2 cells (AID 720674)
Summary of the method: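 Rose Bengal sodium served as the red fluorophore standard. HepG2 monolayers (overnight attachment, MEM with 10% FBS) were exposed to test compounds for 1 hr at 37 C and read at Ex 540/Em 590 nm.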

[8] = qHTS assay to test for compound auto fluorescence at 535 nm (green) in HepG2 cells (AID 720675)
[9] = qHTS assay to test for compound auto fluorescence at 460 nm (blue) in HEK293 cells (AID 720678)
Summary of the method: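 Cells were seeded and left to adhere for 4-5 hr at 37C. Compounds were then pin-transferred. After an overnight incubation at 37C under 5% CO2, intrinsic fluorescence at 405/460 nm was measured and referenced to triamterene.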

[10] = qHTS assay to test for compound auto fluorescence at 590 nm (red) in HEK293 cells (AID 720679)
Summary of the method: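 Each well held 2,000 HEK293 cells in medium containing 10% dialyzed FBS. Following 4-5 hr attachment at 37C, 23 nL test compound or DMSO was added; plates sat overnight, and red fluorescence (540/590nm) was recorded.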

[11] = qHTS assay to test for compound auto fluorescence at 535 nm (green) in HEK293 cells (AID 720680)
[12] = qHTS assay to test for compound auto fluorescence at 460 nm (blue) in HEK293 cell free culture (AID 720681)
Summary of the method: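 Test compounds were pinned into cell-free culture medium (DMEM with 10% FBS) and fluorescence was read directly at Ex/Em 405/460 nm. Signals were expressed as fluorescence equivalents of triamterene, with DMSO vehicle as control.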

[13] = qHTS assay to test for compound auto fluorescence at 535 nm (green) in HEK293 cell free culture (AID 720682)
Summary of the method: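 Using fluorescein as calibrant, autofluorescence was quantified at 485/535 nm in cell-free DMEM containing 10% FBS after pintool addition of compound or vehicle.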

[14] = qHTS assay to test for compound auto fluorescence at 590 nm (red) in HepG2 cell free culture (AID 720684)
Summary of the method: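 Readout: intrinsic compound fluorescence at 590 nm emission after 540 nm excitation, scaled to Rose Bengal sodium. Matrix was cell-free MEM with 10% FBS; DMSO vehicle wells served as control.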

[15] = qHTS assay to test for compound auto fluorescence at 460 nm (blue) in HepG2 cell free culture (AID 720685)
Summary of the method: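 Cell-free plates of MEM plus 10% FBS received 23 nL compound or DMSO vehicle; blue-channel (405/460 nm) intensity scored against triamterene as reference fluorophore.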

[16] = qHTS assay to test for compound auto fluorescence at 535 nm (green) in HepG2 cell free culture (AID 720686)
[17] = qHTS assay to test for compound auto fluorescence at 460 nm (blue) in HepG2 cells (AID 720687)
Summary of the method: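 Cells (2,000/well in MEM with 10% FBS) attached overnight at 37 C, then were exposed to compound or DMSO for 1 hr at 37 C, 5% CO2. Fluorescence read at Ex/Em 405/460 nm, expressed as triamterene-equivalent signal.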

[18] = target: Glucocorticoid receptor (Homo sapiens) (UniProt P04150); test: qHTS assay to identify small molecule agonists of the glucocorticoid receptor (GR) signaling pathway (AID 720691; active = well fitted activation curve with a large enough effect in the signal ratio in the repeat runs, not every such curve was filed as active; inconclusive = weak or mixed curves, or effect the other way; inactive = no such curve, though single readings can be large or run the other way; the % refers to the signal ratio; also: potency is read from the fitted curve at half-maximal effect)
Summary of the method: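 Agonist-mode qHTS in HeLa cells stably expressing a glucocorticoid-response-element beta-lactamase reporter. Fluorescence intensity read with FRET substrate (2 h, room temperature) after 18 h compound treatment at 37 C.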

[19] = target: Glucocorticoid receptor (Homo sapiens) (UniProt P04150); test: qHTS assay to identify small molecule antagonists of the glucocorticoid receptor (GR) signaling pathway (AID 720692; active = well fitted inhibition curve with a large enough effect in the signal ratio in the repeat runs, not every such curve was filed as active; inconclusive = weak or mixed curves, or effect the other way; inactive = no such curve, though single readings can be large or run the other way; the % refers to the signal ratio)
Summary of the method: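 Inhibition of dexamethasone-driven (5 nM final) beta-lactamase expression was measured in GRE-reporter HeLa cells over 18 h at 37C. Fluorescence was read after 2 h with the B/G FRET substrate at room temperature.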

[20] = qHTS assay to test for compound auto fluorescence at 590 nm (red) in HEK293 cell free culture (AID 720683)
Summary of the method: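 Tox21 10K library compounds were pinned into cell-free DMEM with 10% FBS and fluorescence was read at excitation 540 nm. Activity is expressed as Rose Bengal sodium equivalency.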

Measured: Potency

Sequence of Glucocorticoid receptor (Homo sapiens) (P04150 whole entry, looked up): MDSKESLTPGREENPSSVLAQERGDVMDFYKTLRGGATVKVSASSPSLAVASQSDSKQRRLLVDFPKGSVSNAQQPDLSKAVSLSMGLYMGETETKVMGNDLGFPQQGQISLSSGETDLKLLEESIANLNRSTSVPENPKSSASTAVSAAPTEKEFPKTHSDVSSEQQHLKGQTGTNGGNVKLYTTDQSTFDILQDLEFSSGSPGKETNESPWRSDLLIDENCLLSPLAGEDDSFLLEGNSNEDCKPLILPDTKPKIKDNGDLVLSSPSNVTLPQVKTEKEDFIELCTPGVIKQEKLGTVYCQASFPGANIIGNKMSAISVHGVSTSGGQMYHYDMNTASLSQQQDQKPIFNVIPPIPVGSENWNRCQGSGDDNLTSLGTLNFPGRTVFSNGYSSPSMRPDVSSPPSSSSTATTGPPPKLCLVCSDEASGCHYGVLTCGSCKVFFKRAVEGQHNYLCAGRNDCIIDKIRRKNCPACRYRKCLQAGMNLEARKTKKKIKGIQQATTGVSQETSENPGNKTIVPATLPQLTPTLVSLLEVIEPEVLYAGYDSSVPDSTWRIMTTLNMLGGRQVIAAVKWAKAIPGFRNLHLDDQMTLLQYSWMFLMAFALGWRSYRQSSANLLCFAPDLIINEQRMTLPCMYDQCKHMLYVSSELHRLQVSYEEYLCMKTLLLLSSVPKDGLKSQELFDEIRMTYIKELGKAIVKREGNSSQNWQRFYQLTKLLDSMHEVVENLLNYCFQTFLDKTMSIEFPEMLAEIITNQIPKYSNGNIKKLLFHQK

CCO[Si](CCCNC(N)=O)(OCC)OCC
inactive: [1] | [2] | [3] | [4] | [5] | [6] | [7] | [8] | [9] | [10] | [11] | [12] | [13] | [14] | [15] | [16] | [17] | [18] | [19]

CCc1cccc2c3c([nH]c12)C(CC)(CC(=O)O)OCC3 (centres undefined)
inactive: [1] | [2] | [3] | [4] | [5] | [7] | [8] | [9] | [10] | [11] | [12] | [13] | [20] | [14] | [15] | [16] | [17]

C=CC(=O)OCCCC
inactive: [1] | [2] | [3] | [4] | [5] | [6] | [7] | [8] | [9] | [10] | [11] | [12] | [13] | [20] | [14] | [15] | [16] | [17] | [18] | [19]

CC1(C)OC(=O)NC1=O
inactive: [1] | [2] | [3] | [4] | [5] | [6] | [7] | [8] | [9] | [10] | [11] | [12] | [13] | [20] | [14] | [15] | [16] | [17] | [18] | [19]

CN(C)C
inactive: [1] | [2] | [3] | [4] | [5] | [6] | [7] | [8] | [9] | [10] | [11] | [12] | [13] | [14] | [15] | [16] | [17]

CCCCCCCCCCCCCO
inactive: [1] | [2] | [3] | [4] | [5] | [6] | [7] | [8] | [9] | [10] | [11] | [12] | [13] | [20] | [14] | [15] | [16] | [17] | [18] | [19]

CCCCCCCC/C=C\CCCCCCCC(=O)O
inactive: [1] | [2] | [3] | [4] | [5] | [6] | [7] | [8] | [9] | [10] | [11] | [12] | [13] | [20] | [14] | [15] | [16] | [17] | [18]

COC(=O)c1ccc(C)cc1
inactive: [1] | [2] | [3] | [4] | [5] | [6] | [7] | [8] | [9] | [10] | [11] | [12] | [13] | [20] | [14] | [15] | [17] | [18] | [19]

O=C(O)CCCCCCCCCCCC(=O)O
inactive: [1] | [2] | [3] | [4] | [5] | [6] | [7] | [8] | [9] | [10] | [11] | [12] | [13] | [14] | [15] | [16] | [17]

CC(C)=CCO
inactive: [1] | [2] | [3] | [4] | [5] | [6] | [7] | [8] | [9] | [10] | [11] | [12] | [13] | [20] | [14] | [15] | [16] | [17]

C=CN1CCCC1=O
inactive: [1] | [2] | [3] | [4] | [5] | [7] | [8] | [9] | [10] | [11] | [12] | [13] | [20] | [14] | [15] | [16] | [17]

C=C1C[C@H]2[C@@H]3C=C(C)C4=CC(=O)CC[C@]4(C)[C@H]3CC[C@]2(C)[C@@]1(OC(C)=O)C(C)=O
inactive: [1] | [2] | [3] | [4] | [5] | [6] | [7] | [8] | [9] | [10] | [11] | [12] | [13] | [14] | [15] | [16] | [17] | [19]
active: [18] 120 nM [inconclusive] and 14.1 nM

C1COCCN1
inactive: [1] | [2] | [3] | [4] | [5] | [6] | [7] | [8] | [9] | [10] | [11] | [12] | [13] | [20] | [14] | [15] | [16] | [17]

[Na+]
inactive: [1] | [2] | [3] | [4] | [5] | [6] | [7] | [8] | [9] | [10] | [11] | [12] | [13] | [20] | [14] | [15] | [16] | [17] | [18] | [19]

CCC(Cc1c(I)cc(I)c(N)c1I)C(=O)O (centres undefined)
inactive: [1] | [2] | [3] | [4] | [5] | [6] | [7] | [8] | [9] | [10] | [11] | [12] | [13] | [20] | [14] | [15] | [16] | [17] | [18]
